Hits are enriched below; roughly 3.1% of the tested compounds scored in any of these assays.
TSHR antag = antagonists of human thyroid stimulating hormone receptor; P16473; TSHR-expressing cells, TSH-stimulated cAMP HTRF, 2 h; stronger effect = lower value; activity change, negative = inhibition, % at 11.5 µM; 330,000 compounds, 0.2% hits;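 active means activity change below a set negative limit, meaning inhibition stronger than a set level, cut at about -70% in these data; inconclusive means activity change between two set negative limits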; further: on the % scale 0 is the no-effect control and ±100 the full control effect
Target sequence (P16473 whole entry, looked up): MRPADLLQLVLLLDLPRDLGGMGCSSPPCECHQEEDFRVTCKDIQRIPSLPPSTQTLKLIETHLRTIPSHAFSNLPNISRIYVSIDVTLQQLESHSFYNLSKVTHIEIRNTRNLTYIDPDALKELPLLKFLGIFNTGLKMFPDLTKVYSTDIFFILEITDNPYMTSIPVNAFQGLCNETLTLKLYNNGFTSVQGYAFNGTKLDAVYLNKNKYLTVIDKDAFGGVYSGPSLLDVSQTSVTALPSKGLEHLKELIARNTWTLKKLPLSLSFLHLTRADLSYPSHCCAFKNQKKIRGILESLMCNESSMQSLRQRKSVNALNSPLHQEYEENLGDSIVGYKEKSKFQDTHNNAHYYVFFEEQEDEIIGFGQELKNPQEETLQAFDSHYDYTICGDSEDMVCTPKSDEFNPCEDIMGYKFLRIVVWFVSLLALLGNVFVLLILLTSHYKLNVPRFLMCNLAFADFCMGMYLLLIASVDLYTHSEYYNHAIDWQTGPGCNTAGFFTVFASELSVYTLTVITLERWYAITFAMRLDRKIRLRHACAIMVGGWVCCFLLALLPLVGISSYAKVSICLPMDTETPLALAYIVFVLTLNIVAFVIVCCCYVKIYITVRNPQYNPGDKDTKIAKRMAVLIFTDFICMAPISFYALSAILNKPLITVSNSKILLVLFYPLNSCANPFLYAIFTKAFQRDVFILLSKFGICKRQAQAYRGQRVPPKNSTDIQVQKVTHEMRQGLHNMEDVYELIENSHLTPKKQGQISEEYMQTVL
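Inhibition of cAMP made by TSHR-expressing cells under TSH stimulation (4nM final, EC80; 2 h, 37 deg C) is quantified with a one-step lysis HTRF kit, anti-cAMP cryptate versus cAMP-d2.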
Vif-A3F inh = inhibitors of Vif-A3F interaction. AID 602313. 390,000 compounds, 0.2% hits. Potency, µM (top dose mostly 46.1 µM), for inactives: at the highest dose activity, negative = active. HeLa A3F-eYFP + Vif (tagged APOBEC3F with the HIV-1 protein that degrades it), YFP fluorescence increase; further: potency means the concentration at half of the fitted maximal effect; % of control where 0% means no effect; nearly all actives have a fitted effect of over 65% in size
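Fluorescence increase (Ex 488/Em 500-530) after overnight compound treatment at 37 deg C flags inhibition of Vif-driven A3F-eYFP loss in stable HeLa A3F-eYFP/Vif cells seeded overnight beforehand.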
PLK1 PBD block = blocks phosphopeptide binding to human PLK1 polo-box domain. P53350. Plk1 PBD binding of FITC phosphopeptide, fluorescence polarization. Potency, µM, without a hit: max response, negative = inhibition, most hits filed as inhibitors. 360,000 compounds, 2.8% hits. AID 720504; further: potency means the concentration at half of the fitted maximal effect; series mostly up to about 57 µM; on the % scale 0 is the no-effect control and ±100 the full control effect; nearly all actives have a fitted effect of over 65% in size
VDR inhibitor = inhibitors of human vitamin D receptor. P11473. VDR-SRC2-3 peptide fluorescence polarization, 2 h. Potency, µM, for the others: max response, negative = inhibition, usual class: inhibitors. 400,000 compounds, 0.93% hits. AID 504847; further: potency means the concentration at half of the fitted maximal effect; on the % scale 0 is the no-effect control and ±100 the full control effect
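Fluorescence polarization assay of small-molecule disruption of VDR binding to coregulator peptide SRC2-3. Compounds and controls pin-transferred, then read after 2 h incubation at ambient room temperature.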
Vif-APOBEC3G blk = inhibitors of Vif-APOBEC3G interaction | 410,000 compounds, 0.076% hits | AID 602310 | Potency, µM (series often up to 46.1 µM), for the others: top-dose activity, negative = active, actives largely listed as inhibitors | Q9HC16 | HeLa A3G-eYFP + Vif (tagged APOBEC3G with the HIV-1 protein that degrades it), YFP fluorescence, overnight; further: potency means the concentration at half of the fitted maximal effect; on the % scale 0 is the no-effect control and ±100 the full control effect; nearly all actives have a fitted effect of over 60% in size
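Read-out is eYFP fluorescence (Ex 488/Em 500-530) from Vif-expressing HeLa A3G-eYFP cells; more signal means A3G escaped Vif-mediated degradation. Cells plated overnight, compound pinned in, incubated overnight at 37 deg C.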
Numbers without * were called inactive; ? = inconclusive; . = no result given; ! = not active in a repeat. Unless noted, the call rests on the fitted dose curve; in most records, active means well fitted curve in the direction sought with a large enough effect; inconclusive means small, poorly fitted or top-dose-only effect, or another doubt; inactive means no such curve, though single readings can be large; an effect the other way counts as inactive or inconclusive.

SMILES	TSHR antag	Vif-A3F inh	PLK1 PBD block	VDR inhibitor	Vif-APOBEC3G blk
Cc1ccc(NC(=O)CCc2c(C)nn(-c3ccc(N4CCOCC4)nn3)c2C)cc1	-4	-7%	-14%	-6%	-1%
Cc1cc(-c2nsc(=O)o2)c(S(C)(=O)=O)s1	8	-10%	3.8µM*	?	0%
COc1cccc(NC(=O)CSCn2nnc3c(=O)[nH]c(Cc4ccc(F)cc4)nc32)c1	.	-4%	.	3%	-1%
Cc1ccc(S(=O)(=O)c2cnc(-c3ccccc3)[nH]c2=O)cc1	.	.	.	-5%	.
COCCN1C(=O)N[C@@H](c2cccc(C(F)(F)F)c2)C(C(=O)OC)=C1C	.	-6%	30µM*	?	2%
COc1ccc(OCC(=O)Sc2ccc(C)cc2)cc1	7	-12%	4.7µM*	?	-4%
N#Cc1c(-c2ccccc2)cc(-c2cccs2)nc1SCC(=O)O	-17	5%	27µM*	?	-7%
CC(C)NC(=O)Nc1cccc2c1O[C@H](CN(C)S(=O)(=O)c1ccc(F)cc1)[C@@H](C)CN([C@H](C)CO)C2=O	1	11%	19µM*	?	2%
Cc1ccccc1-c1cc(-c2ccccc2O)n[nH]1	-5	-3%	3.4µM*	0%	-10%
CCOC(=O)C(Cc1ccccc1)NC(=O)CCc1nnc2ccc(N3CCCCC3)nn12 (configuration not stated)	9	3%	-1%	-3%	3%
O=c1c(C(c2ccc(Cl)cc2)c2c(O)nc3n(c2=O)CCS3)c(O)nc2n1CCS2	17	4%	27µM*	?	-1%
Cc1ccc(-c2nc3cccc(C)n3c2Nc2ccc(F)cc2)o1	.	.	.	-9%	.
CCCC1O[C@@H]2CC3C4CCC5=CC(=O)C=C[C@]5(C)C4C(OC(C)=O)C[C@]3(C)[C@]2(C(=O)COC(C)=O)O1 (some centres not stated)	-6	3%	19µM*	?	-1%
CS(=O)(=O)N1CCN(c2ccccc2NC(=O)c2ccc([N+](=O)[O-])o2)CC1	-5	6%	3.4µM*	?	?
OC1C(Br)=Cc2ccccc21 (configuration not stated)	.	.	.	.	0%
Nc1nc(N)c2c(OCc3ccc(C(F)(F)F)cc3)cccc2n1	.	.	.	.	5%
O=C(/C=C/c1ccccc1Cl)c1ccccc(=O)c1O	18	?	27µM*	28µM*	?
O=C(O)CCn1c(SCc2ccccc2)nc2ccccc21	-2	-4%	2%	-9%	-6%
O=C1NC(=O)C(c2ccccc2[N+](=O)[O-])=C1Nc1ccc(O)c(Cl)c1	-4	-2%	-15%	45µM*!	-4%
O=C(O)COc1ccc(/C=C/c2nc3ccc([N+](=O)[O-])cc3s2)cc1	-15	6%	24µM*	32µM*	1%
Cc1ccc(C(=O)CSc2nnc(-c3ccccc3N)n2C)cc1	-1	-4%	-3%	-9%	0%
CC[C@]12c3[nH]c4cc(-c5ccco5)ccc4c3CCN1C(=O)[C@@H](CC(=O)NCCC1=CCCCC1)C[C@@H]2C(=O)N1CCN(C(=O)C2CC2)CC1	-6	9%	21µM*	?	-3%
Cc1cccc(C(=O)Oc2c(Br)cc(Br)cc2/C=N/NC(=O)c2ccncc2)c1	-5	12%	30µM*	?	0%
CCN(C(=O)c1nn(-c2ccc(C)cc2)c(=O)c2c1c1ccccc1n2C)c1ccc(F)cc1	.	.	.	-8%	.
O=C(N/N=C/C=C/c1ccco1)c1cnccn1	-1	-3%	-11%	?	0%
SMILES	TSHR antag	Vif-A3F inh	PLK1 PBD block	VDR inhibitor	Vif-APOBEC3G blk
O=C(Cn1nc2ccccc2n1)N/N=C/c1cc([N+](=O)[O-])ccc1O	-9	5%	7.5µM*	-22%	1%
CCNc1nc(C23CC4CC(CC(C4)C2)C3)cs1	-73*	-3%	-13%	5%	3%
Cc1c(C(=O)N2CCN(c3ccc(C(F)(F)F)cn3)CC2)oc2ccccc12	-11	-6%	30µM*	4%	6%
CCOc1nc(NCCO)nc(Nc2cc(Cl)ccc2OC)n1	0	-7%	27µM*	-14%	-2%
Cc1[nH][nH]c(=O)c1C(c1ccccc1[N+](=O)[O-])C(C#N)C#N (configuration not stated)	4	1%	-21%	2%	-5%
CCN(CC)c1ccc(/C=c2/sc3nnc(-c4ccccc4C)n3c2=O)cc1	-4	1.3µM*	-26%	14%	-3%
O=C(c1nc(-c2ccc(Cl)cc2)n2c1CCCCC2)N1CCN(c2ccccc2F)CC1	.	1%	.	14%	-5%
C=C1CCN(C(Cc2ccccc2)C(=O)Nc2ccc(OC)cc2)S(=O)(=O)c2ccccc21 (configuration not stated)	.	.	.	-19%	-5%
NS(=O)(=O)c1ccc(NCc2c(F)cccc2Cl)cc1	10	5%	2%	8%	2%
COCCn1c(C)cc(C(=O)CSc2ccc(NC(C)=O)cc2)c1C	-11	-1%	?	9%	1%
Cc1c(Cl)c([N+](=O)[O-])nn1CCCC(=O)Nc1sc2c(c1C#N)CCC2	-5	2%	30µM*	?	0%
COc1ccc(N2CCN(C(=O)Cc3ccc(OC)c(OC)c3)CC2)cc1	13	-29%	24µM*	?	0%
COC(=O)C1=C[C@@H](C(=O)OC)[C@@H]2C3=C(C(=O)[C@@]2(C)NC(=O)c2ccccc2)[C@H](C)[C@@H]2C(=O)N(Cc4ccccc4)C(=O)[C@@H]2[C@@H]3C1	.	.	.	-19%	-3%
C[C@]12CC[C@@H](O)C[C@@H]1CC[C@@H]1[C@@H]2CC[C@]2(C)C=CC[C@@H]12	.	.	.	-14%	.
COc1ccc(CNC(=O)C[C@H]2C[C@H](C(=O)N3CCCCC3)[C@@]3(CCc4ccccc4)c4[nH]c5cc(-c6ccco6)ccc5c4CCN3C2=O)cc1OC	-14	4%	24µM*	89µM*	-7%
CC[C@H](C)[C@H](N)C(=O)N[C@@H](CCCNC(=N)N)C(=O)N[C@@H](CCC(N)=O)C(=O)NCC(=O)N1CCC[C@H]1C(=O)N[C@@H](CCCCN)C(=O)N[C@@H](CCC(=O)O)C(=O)N1CCC[C@H]1C(=O)N[C@@H](Cc1ccccc1)C(=O)N[C@@H](CCCNC(=N)N)C(=O)N[C@@H](CC(=O)O)C(=O)N[C@@H](Cc1ccc(O)cc1)C(=O)N[C@H](C(=O)N[C@@H](CC(=O)O)C(=O)N[C@@H](CCCNC(=N)N)C(=O)N[C@@H](Cc1ccccc1)C(=O)N[C@@H](Cc1ccc(O)cc1)C(=O)N[C@@H](CCCCN)C(=O)N[C@H](C(=O)N[C@@H](CC(C)C)C(=O)O)[C@@H](C)O)C(C)C	.	.	.	3%	.
S=C(Nc1ccc(Cl)cc1Cl)Nn1cnnc1	-10	-4%	6.7µM*	?	-1%
COCCCNC(=O)C1CCN(Cc2cc3ccccc3n2Cc2cccc(Cl)c2)CC1	.	-2%	.	-3%	0%
COc1ccc(/C=N\NC(=O)C2C(=O)NCC2c2ccccc2)cc1O (configuration not stated)	15	-10%	3µM*	?	-1%
Cc1ccc(Cn2c(CNC(=O)c3ccccc3Br)nc3cccnc32)cc1	.	0%	.	5%	-1%
CCOc1cccc(CNc2ccc(O)cc2)c1OCc1ccccc1Cl	-2	2%	-6%	40µM*!	?
COC(=O)C[C@H](NC(=O)[C@H](C)NC(=O)[C@@H](NC(=O)OCc1ccccc1)C(C)C)C(=O)CF	.	.	.	14%	.
Cc1cc(C)cc(-n2cccc2/C=C2/C(=N)N3C(=NC2=O)SN=C3S(C)(=O)=O)c1	-20	?	-12%	?	-8%
CCOC(=O)c1c(NC(=O)c2cc(-c3ccccc3OC)on2)sc(C)c1C	.	0%	.	79µM*	-2%
